Test results as given in PubChem BioAssay (Tox21).
Results filed as inconclusive are left out. A call without a number means that no potency is given here. Active and inactive are the calls of the source. Unless noted, the call rests on the fitted dose curve; in most records, active means well fitted curve in the direction sought with a large enough effect in the repeat runs; inconclusive means weak or mixed curves; inactive means no such curve, though single readings can be large; an effect the other way counts as inactive or inconclusive.

Assays:
[1] = qHTS assay to identify aromatase inhibitors - cell viability counter screen (AID 743084);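 further: cells stimulated with testosterone during compound exposure; nearly all actives have a fitted effect of over 55% in size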
[2] = qHTS assay to identify small molecule that activate the aryl hydrocarbon receptor (AhR) signaling pathway - cell viability counter screen (AID 743086);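 further: HepG2 liver cells carrying the AhR DRE luciferase reporter; series mostly up to about 70 µM; nearly all actives have a fitted effect of over 45% in size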
Method in brief: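 HepG2-AhR-luc (HG2L7.5c1) cells, 4000/well, were preincubated 5 h at 37C, exposed to compound in qHTS format for 24 hr at 37C, then given CellTiter-Fluor for 30 min; viability was read as fluorescence in the reporter wells.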

[3] = biological target: Peroxisome proliferator-activated receptor gamma (Homo sapiens) (UniProt P37231); experiment: qHTS assay to identify small molecule agonists of the peroxisome proliferator-activated receptor gamma (PPARg) signaling pathway (AID 743094; active means well fitted activation curve with a large enough effect in the signal ratio in the repeat runs, not every such curve was filed as active; the % refers to the signal ratio)
Method in brief: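 Compounds dissolved in DMSO were added to PPARg UAS-bla HEK293H cells for 17 h at 37C, and reporter expression was quantified by fluorescence intensity after 1 h with LiveBLAzer B/G FRET substrate.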

[4] = biological target: Peroxisome proliferator-activated receptor gamma (Homo sapiens) (UniProt P37231); experiment: qHTS assay to identify small molecule antagonists of the peroxisome proliferator-activated receptor gamma (PPARg) signaling pathway (AID 743191; calls by dose curve; further: series mostly up to about 63 µM; nearly all actives have a fitted effect of over 30% in size)
Method in brief: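 GeneBLAzer PPARg UAS-bla HEK293H cells carrying a UAS-driven beta-lactamase reporter were plated at 3000 cells/well, preincubated 5 h at 37C, then given compound for 17 h at 37C; LiveBLAzer B/G FRET substrate was read after 1 h at room temperature.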

[5] = qHTS assay to identify small molecule antagonists of the peroxisome proliferator-activated receptor gamma (PPARg) signaling pathway - cell viability counter screen (AID 743194); details: Potency: co-treated with 50 nM rosiglitazone; further: nearly all actives have a fitted effect of over 55% in size
Method in brief: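 PPARg-UAS-bla HEK293H cells were plated, rested 5 h at 37 C, then treated with compounds plus rosiglitazone (50 nM final) for 17 h at 37 C; viability was then read by CellTiter-Glo luminescence after 30 min at room temperature.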

[6] = qHTS assay for small molecule agonists of the antioxidant response element (ARE) signaling pathway (AID 743202; active means well fitted activation curve with a large enough effect in the signal ratio in the repeat runs, not every such curve was filed as active; the % refers to the signal ratio)
Method in brief: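 Read-out: LiveBLAzer B/G FRET substrate fluorescence after 2 h at room temperature, following 16 h compound treatment at 37 C of HepG2 cells carrying an ARE-driven beta-lactamase reporter.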

[7] = qHTS assay for small molecule agonists of the antioxidant response element (ARE) signaling pathway - cell viability counter screen (AID 743203; calls by dose curve; further: nearly all actives have a fitted effect of over 55% in size)
Method in brief: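 Following 16 hrs of compound treatment at 37C, HepG2 cells with an ARE-controlled beta-lactamase gene were lysed with CellTiter-Glo. Luminescence was read after 30 min at room temperature.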

[8] = qHTS assay for small molecule activators of the heat shock response signaling pathway - cell viability counter screen (AID 743209); further: nearly all actives have a fitted effect of over 50% in size; further: potency means the concentration at half of the fitted maximal effect
Method in brief: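 Readout: CellTiter-Glo luminescence, 30 min at room temperature. System: HSE-bla HeLa cells, 1500/well, plated overnight. Treatment: compounds in DMSO, 5 h at 37 C.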

[9] = qHTS assay for small molecule activators of the heat shock response signaling pathway (AID 743210; active means well fitted activation curve with a large enough effect in the signal ratio in the repeat runs, with a control signal flat, not every such curve was filed as active; the % refers to the signal ratio; further: series mostly up to about 63 µM)
Method in brief: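 HSE-bla HeLa cells (beta-lactamase reporter under heat shock response elements) were exposed to compounds for 5 h at 37 C, then loaded with LiveBLAzer B/G FRET substrate for 2.5 h at room temperature before fluorescence reading.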

[10] = qHTS assay to identify small molecule agonists of the peroxisome proliferator-activated receptor delta (PPARd) signaling pathway - cell viability counter screen (AID 743211); further: nearly all actives have a fitted effect of over 55% in size
Method in brief: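 Viability of GeneBLAzer PPARd UAS-bla HEK293H cells was assessed after 17 h compound incubation at 37C, using CellTiter-Glo reagent added after the reporter read and luminescence recorded 30 min later.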

[11] = qHTS assay to identify small molecule antagonists of the peroxisome proliferator-activated receptor delta (PPARd) signaling pathway - cell viability counter screen (AID 743213); further: nearly all actives have a fitted effect of over 50% in size
Method in brief: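 Viability counter-screen, qHTS format: PPARd-bla HEK293H, L165041 300 nM final, 17 h compound exposure at 37 C, CellTiter-Glo luminescence after 30 min RT.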

[12] = biological target: Bile acid receptor (Homo sapiens) (UniProt Q96RI1); experiment: qHTS assay to identify small molecule antagonists of the farnesoid-X-receptor (FXR) signaling pathway (AID 743217; active means well fitted inhibition curve with a large enough effect in the signal ratio in the repeat runs, not every such curve was filed as active; the % refers to the signal ratio)
Method in brief: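 GeneBLAzer FXR-UAS-bla HEK 293T, CDCA-stimulated (50 uM final). Compound treatment 16 h, 37 °C. Detection: beta-lactamase cleavage of B/G FRET substrate, fluorescence.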

[13] = qHTS assay to identify small molecule agonists of the farnesoid-X-receptor (FXR) signaling pathway - cell viability counter screen (AID 743218); further: nearly all actives have a fitted effect of over 45% in size
Method in brief: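 Parallel cytotoxicity test: compound-treated (16 h, 37 C) HEK 293T FXR-bla reporter cells were lysed with CellTiter-Glo and luminescence recorded.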

[14] = biological target: Bile acid receptor (Homo sapiens) (UniProt Q96RI1); experiment: qHTS assay to identify small molecule agonists of the farnesoid-X-receptor (FXR) signaling pathway (AID 743220; active means well fitted activation curve with a large enough effect in the signal ratio in the repeat runs, not every such curve was filed as active; the % refers to the signal ratio)
Method in brief: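 Beta-lactamase reporter under UAS control in GeneBLAzer FXR HEK 293T cells (5000/well) measured with LiveBLAzer FRET substrate after 2 h at room temperature. Compound exposure lasted 16 h at 37C.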

[15] = qHTS assay to identify small molecule antagonists of the farnesoid-X-receptor (FXR) signaling pathway - cell viability counter screen (AID 743221; active means well fitted cell-killing curve with a large enough effect in the repeat runs, not every such curve was filed as active; further: nearly all actives have a fitted effect of over 50% in size)
Method in brief: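 Quantitative HTS of the Tox21 10K library run in parallel with the beta-lactamase reporter read. HEK 293T cells carrying a UAS-driven bla reporter got compound and 50 uM CDCA (final) for 16 h; ATP-based luminescence followed.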

[16] = biological target: Vitamin D3 receptor (Homo sapiens) (UniProt P11473); experiment: qHTS assay to identify small molecule agonists of the vitamin D receptor (VDR) signaling pathway (AID 743222; calls by dose curve)
Method in brief: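 In VDR-bla cells, compound-induced beta-lactamase expression is quantified by FRET substrate fluorescence. Treatment lasts 16 h at 37C; substrate develops 2 h at room temperature.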

[17] = biological target: Vitamin D3 receptor (Homo sapiens) (UniProt P11473); experiment: qHTS assay to identify small molecule antagonists of the vitamin D receptor (VDR) signaling pathway (AID 743223; active means well fitted inhibition curve with a large enough effect in the signal ratio in the repeat runs, not every such curve was filed as active; the % refers to the signal ratio)
Method in brief: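 Fluorescence from LiveBLAzer B/G FRET substrate, read after 2 h at room temperature, reflects beta-lactamase reporter activity in VDR-bla cells treated 16 h at 37C with compounds and agonist 1alpha,25-dihydroxyvitamin D3 (3 nM final).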

[18] = biological target: Aryl hydrocarbon receptor (Homo sapiens) (UniProt P35869); experiment: qHTS assay to identify small molecule that activate the aryl hydrocarbon receptor (AhR) signaling pathway (AID 743085);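 further: HG2L7.5c1 human HepG2 liver cells with stably integrated DRE-driven firefly reporter; series mostly up to about 70 µM; nearly all actives have a fitted effect of over 15% in size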
Method in brief: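 Steps: seed HepG2-AhR-luc cells; allow 5 h at 37C; pin-transfer test compound or vehicle; incubate 24 h at 37C; add viability dye (30 min, 37C) and read fluorescence; add luciferase substrate (30 min, RT) and read luminescence.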

[19] = biological target: Peroxisome proliferator-activated receptor delta (Homo sapiens) (UniProt Q03181); experiment: qHTS assay to identify small molecule antagonists of the peroxisome proliferator-activated receptor delta (PPARd) signaling pathway (AID 743215; active means well fitted inhibition curve with a large enough effect in the signal ratio in the repeat runs, not every such curve was filed as active; the % refers to the signal ratio;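 further: cells stimulated with agonist L165041 at 300 nM final during compound exposure; series mostly up to about 62 µM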)
Method in brief: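 HEK293H UAS-bla, PPARd; agonist L165041 300 nM final with cpd in DMSO; 37 C 17 h; FRET substrate, RT 2 h; fluorescence intensity.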

[20] = biological target: Peroxisome proliferator-activated receptor delta (Homo sapiens) (UniProt Q03181); experiment: qHTS assay to identify small molecule agonists of the peroxisome proliferator-activated receptor delta (PPARd) signaling pathway (AID 743212; calls by dose curve)
Method in brief: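 GeneBLAzer PPARd UAS-bla HEK293H cells (beta-lactamase reporter under UAS control), plated and rested 5 h at 37 C, then exposed to compounds in DMSO at 37 C; LiveBLAzer B/G FRET substrate added, 2 h room temperature, fluorescence read.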

Sequence of Peroxisome proliferator-activated receptor gamma (Homo sapiens) (P37231 whole entry, looked up): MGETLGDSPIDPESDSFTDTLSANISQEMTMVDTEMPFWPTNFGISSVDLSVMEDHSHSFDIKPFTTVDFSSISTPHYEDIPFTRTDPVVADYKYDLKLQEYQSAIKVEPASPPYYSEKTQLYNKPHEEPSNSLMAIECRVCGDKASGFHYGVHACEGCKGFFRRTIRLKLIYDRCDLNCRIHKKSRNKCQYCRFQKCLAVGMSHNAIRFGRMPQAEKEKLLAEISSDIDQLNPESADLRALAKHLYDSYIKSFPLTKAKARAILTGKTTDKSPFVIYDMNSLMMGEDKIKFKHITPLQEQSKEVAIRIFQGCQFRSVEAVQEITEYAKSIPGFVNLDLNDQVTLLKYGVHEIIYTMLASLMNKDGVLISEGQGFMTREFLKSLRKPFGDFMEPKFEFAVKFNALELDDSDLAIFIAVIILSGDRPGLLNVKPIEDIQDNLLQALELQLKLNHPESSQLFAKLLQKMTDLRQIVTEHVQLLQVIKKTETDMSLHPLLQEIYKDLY
Sequence of Aryl hydrocarbon receptor (Homo sapiens) (P35869 whole entry, looked up): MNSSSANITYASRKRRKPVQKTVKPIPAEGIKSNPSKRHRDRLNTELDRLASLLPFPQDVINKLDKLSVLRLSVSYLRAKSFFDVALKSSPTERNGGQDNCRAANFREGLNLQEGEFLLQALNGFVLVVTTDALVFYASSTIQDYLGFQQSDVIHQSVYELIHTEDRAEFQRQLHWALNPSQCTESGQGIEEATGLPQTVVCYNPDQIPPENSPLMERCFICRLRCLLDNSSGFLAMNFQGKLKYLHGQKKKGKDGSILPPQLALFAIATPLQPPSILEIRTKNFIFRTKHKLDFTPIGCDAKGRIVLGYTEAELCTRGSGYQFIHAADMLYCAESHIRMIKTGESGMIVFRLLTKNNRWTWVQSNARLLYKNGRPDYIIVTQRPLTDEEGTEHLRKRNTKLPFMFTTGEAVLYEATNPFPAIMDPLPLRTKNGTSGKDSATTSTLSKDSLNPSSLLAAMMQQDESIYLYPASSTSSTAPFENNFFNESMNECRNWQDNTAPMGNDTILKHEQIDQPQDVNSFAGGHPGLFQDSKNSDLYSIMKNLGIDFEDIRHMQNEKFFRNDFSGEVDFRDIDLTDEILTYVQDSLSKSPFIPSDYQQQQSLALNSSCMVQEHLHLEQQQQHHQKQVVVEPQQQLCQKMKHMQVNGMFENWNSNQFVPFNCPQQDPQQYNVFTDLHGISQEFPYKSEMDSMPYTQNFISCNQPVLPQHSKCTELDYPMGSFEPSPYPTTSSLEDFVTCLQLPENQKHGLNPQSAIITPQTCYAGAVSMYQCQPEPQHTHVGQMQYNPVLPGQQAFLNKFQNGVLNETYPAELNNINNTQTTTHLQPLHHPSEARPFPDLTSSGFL
Sequence of Peroxisome proliferator-activated receptor delta (Homo sapiens) (Q03181 whole entry, looked up): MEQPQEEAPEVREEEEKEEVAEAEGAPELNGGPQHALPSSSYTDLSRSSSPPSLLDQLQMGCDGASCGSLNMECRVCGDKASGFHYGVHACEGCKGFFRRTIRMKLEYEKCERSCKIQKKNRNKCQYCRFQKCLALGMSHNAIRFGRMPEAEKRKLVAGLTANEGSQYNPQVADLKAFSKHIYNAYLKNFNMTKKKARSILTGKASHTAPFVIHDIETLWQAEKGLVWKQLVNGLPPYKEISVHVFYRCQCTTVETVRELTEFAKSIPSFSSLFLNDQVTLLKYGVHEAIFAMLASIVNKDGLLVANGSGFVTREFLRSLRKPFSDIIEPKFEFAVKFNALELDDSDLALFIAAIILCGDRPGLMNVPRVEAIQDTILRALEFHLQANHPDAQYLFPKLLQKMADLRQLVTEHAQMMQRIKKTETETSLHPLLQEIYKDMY
Sequence of Bile acid receptor (Homo sapiens) (Q96RI1 whole entry, looked up): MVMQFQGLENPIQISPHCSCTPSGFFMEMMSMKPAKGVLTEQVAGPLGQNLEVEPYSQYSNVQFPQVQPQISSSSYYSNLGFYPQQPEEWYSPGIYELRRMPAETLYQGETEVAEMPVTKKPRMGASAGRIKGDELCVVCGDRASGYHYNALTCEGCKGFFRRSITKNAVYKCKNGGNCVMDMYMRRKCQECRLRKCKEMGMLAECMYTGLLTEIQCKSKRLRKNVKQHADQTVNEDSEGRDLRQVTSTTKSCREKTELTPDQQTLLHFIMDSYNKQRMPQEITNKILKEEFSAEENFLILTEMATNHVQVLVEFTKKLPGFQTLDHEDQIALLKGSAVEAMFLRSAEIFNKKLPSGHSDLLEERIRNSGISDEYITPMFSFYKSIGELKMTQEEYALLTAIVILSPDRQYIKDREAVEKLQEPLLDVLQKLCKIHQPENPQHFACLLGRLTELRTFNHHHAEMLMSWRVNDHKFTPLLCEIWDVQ
Sequence of Vitamin D3 receptor (Homo sapiens) (P11473 whole entry, looked up): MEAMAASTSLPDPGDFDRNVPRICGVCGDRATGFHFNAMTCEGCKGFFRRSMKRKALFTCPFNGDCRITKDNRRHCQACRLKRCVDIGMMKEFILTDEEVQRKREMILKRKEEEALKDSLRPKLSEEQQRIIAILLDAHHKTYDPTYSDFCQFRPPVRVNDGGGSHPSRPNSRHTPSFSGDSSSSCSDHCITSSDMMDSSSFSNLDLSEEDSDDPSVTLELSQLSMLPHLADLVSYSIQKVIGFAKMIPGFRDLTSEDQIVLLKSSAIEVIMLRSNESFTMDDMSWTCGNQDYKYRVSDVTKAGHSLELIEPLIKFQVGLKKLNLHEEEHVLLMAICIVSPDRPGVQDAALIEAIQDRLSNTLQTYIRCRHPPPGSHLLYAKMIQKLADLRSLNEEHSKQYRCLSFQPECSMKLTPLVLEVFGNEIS

| Structure (SMILES) | Potency [1] | outcome [2] | outcome [3] | Potency [4] | Potency [5] | Potency [6] | Potency [7] | Potency [8] | outcome [9] | Potency [10] | outcome [11] | Potency [12] | Potency [13] | outcome [14] | outcome [15] | outcome [16] | outcome [17] | Potency [18] | outcome [19] | outcome [20] |
| --- | --- | --- | --- | --- | --- | --- | --- | --- | --- | --- | --- | --- | --- | --- | --- | --- | --- | --- | --- | --- |
| CCC(C)n1c(=O)[nH]c(C)c(Br)c1=O (stereo not drawn) | inactive | inactive | inactive | inactive | inactive | inactive | inactive | inactive | inactive | inactive | inactive | inactive | inactive | inactive | inactive | inactive | inactive |  |  |  |
| C(CCOCC1CO1)COCC1CO1 (stereo not drawn) | inactive | inactive |  |  |  |  | inactive | inactive | inactive | inactive | inactive | inactive |  | inactive | inactive | inactive |  | inactive | inactive |  |
| C=C(C)[C@@H]1CC=C(C=O)CC1 | inactive | inactive | inactive |  | inactive |  | inactive | inactive | inactive | inactive | inactive | inactive |  | inactive |  | inactive |  |  |  | inactive |
| CCOC(=O)/C=C(C)/C=C/C[C@@H](C)CCCC(C)C | inactive | inactive | inactive |  |  |  |  | 38.9 µM (active) |  |  |  | inactive | inactive | inactive | inactive |  |  |  |  | inactive |
| Nc1cnn(-c2ccccc2)c(=O)c1Cl | inactive | inactive | inactive |  | inactive | inactive | inactive | inactive | inactive | inactive |  |  | inactive |  |  | inactive |  |  | inactive |  |
| CC(CC(C#N)(c1ccccc1)c1ccccc1)N(C)C (stereo not drawn) | inactive |  |  |  | inactive |  | inactive | inactive | inactive |  |  | inactive |  | inactive | inactive | inactive | inactive | inactive | inactive | inactive |
| COc1cc(C[C@@H](C)N)c(OC)cc1C | inactive | inactive | inactive | inactive | inactive |  | inactive | inactive | inactive |  |  | inactive | inactive | inactive | inactive | inactive | inactive |  | inactive | inactive |
| O=C(Cc1ccccc1)OCc1ccccc1 | inactive | inactive | inactive | inactive | inactive | inactive | inactive | inactive | inactive | inactive |  | inactive | inactive | inactive | inactive | inactive | inactive |  | inactive |  |
| O=[N+]([O-])c1ccc2c3c(cccc13)CC2 | inactive | inactive | inactive | inactive | inactive |  | inactive | inactive |  | inactive | inactive | inactive | inactive | inactive |  | inactive | inactive |  | inactive |  |
| CCOC(=O)NC(=S)Nc1ccccc1NC(=S)NC(=O)OCC | inactive | inactive | inactive | inactive | inactive | inactive | inactive | inactive | inactive | inactive |  |  | inactive |  | inactive | inactive |  |  | inactive |  |
| CNC(=O)Oc1ccccc1C1OCCO1 | inactive | inactive | inactive | inactive | inactive | inactive | inactive |  |  | inactive | inactive | inactive | inactive | inactive | inactive | inactive | inactive |  | inactive | inactive |
| N#CC(CCc1ccc(Cl)cc1)(Cn1cncn1)c1ccccc1 (stereo not drawn) | inactive |  |  |  | inactive | inactive | inactive | inactive | inactive |  |  | inactive | inactive | inactive | inactive | inactive | inactive | inactive | inactive | inactive |
| CCN(CC)C(=O)[C@@H]1C=C2c3cccc4[nH]cc(c34)C[C@H]2N(C)C1 | inactive | inactive | inactive |  | inactive |  | inactive | inactive | inactive | inactive |  |  | inactive | inactive | inactive |  |  |  | inactive | inactive |
| CCOP(=S)(OCC)SCSP(=S)(OCC)OCC | inactive | inactive | inactive | inactive | inactive |  | inactive | inactive | inactive | inactive | inactive |  | inactive |  |  | inactive |  |  | inactive | inactive |
| CC(C)(C)OC(=O)c1ncn2c1[C@@H]1CCCN1C(=O)c1c(Br)cccc1-2 | inactive | inactive | inactive | inactive | inactive |  | inactive | inactive | inactive | inactive | inactive |  | inactive |  | inactive |  | inactive |  |  | inactive |
| O=C(CCCN1CCC(n2c(=O)[nH]c3ccccc32)CC1)c1ccc(F)cc1 | inactive | inactive | inactive |  | inactive |  | inactive | inactive | inactive | inactive | inactive |  | inactive |  | inactive | inactive |  |  |  |  |
| COc1cc(OC)nc(NC(=O)NS(=O)(=O)c2ncccc2OCC(F)(F)F)n1 | inactive | inactive |  | inactive | inactive | inactive | inactive | inactive | inactive | inactive | inactive | inactive | inactive | inactive | inactive | inactive | inactive |  | inactive | inactive |
| COCC(=O)N(c1c(C)cccc1C)N1CCOC1=O | inactive | inactive |  |  |  | inactive | inactive | inactive | inactive | inactive | inactive | inactive | inactive | inactive | inactive | inactive | inactive |  | inactive | inactive |
| C[N+](C)=CCl | inactive | inactive | inactive | inactive | inactive | inactive | inactive | inactive | inactive | inactive | inactive |  | inactive |  | inactive | inactive | inactive |  |  |  |
